# Reference: PubChem BioAssay AID449762 (Southern Research Specialized Biocontainment Screening …, 2010)
# Among all 330,000 compounds or so, about 1,900 (0.58%) were called active. Another 4% or so got no clear call; they are omitted. These entries were drawn from the full list. Results with a measured potency or affinity are listed apart. Values without a mark were called inactive. Cut-off read from the data, not from the text of the source: inconclusive = inhibition above about 70% without an active follow-up result; inactive = below that.
# Assay: M. tuberculosis growth inhibition, HTS (AID 449762);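 note: bacterial growth assessed after seven days of incubation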
# Conditions: M. tuberculosis H37Rv growth inhibition, 7H9 media; at 25 µM; active compounds read high
row,SMILES,inhibition
1,O=C(Nc1ccccc1F)Nc1ccccc1Br,4.25%
2,CCOc1ccc(Br)cc1/C(C)=N\NC1=NCCN1,-0.3%
3,COc1ccc(Br)cc1/C(C)=N/NC1=NCCN1,1.92%
4,CC(C)OCCCN1CC(=O)N2C(c3cccc([N+](=O)[O-])c3)c3[nH]c4ccccc4c3C[C@H]2C1=O (some centres undefined),19.4%
5,CCCc1cc(-c2nc(N)ncc2-c2csc(C)n2)c(O)cc1OC,-5.66%
6,CCc1cc(-c2nc(N)ncc2-c2ccc(Br)cc2)c(O)cc1OC,14.9%
7,CC(C)C(=O)Nc1nc2ccc(S(C)(=O)=O)cc2s1,4.62%
8,O=C(O)c1ccc(-n2c(-c3ccccc3)n[nH]c2=S)cc1,-4.35%
9,Cc1ccccc1CN1CCN(Cc2ccccc2)CC1,-6.4%
10,CCN1CCN(Cc2ccccc2C)CC1,-5.92%
11,CCOC(=O)Cc1csc(SCc2nc3ccccc3c(=O)[nH]2)n1,-2.6%
12,CSC(=S)N/N=C/c1ccc(Br)cc1,57.5%
13,CSC(=S)N/N=C/c1ccc(N(C)C)cc1,3.05%
14,COc1ccccc1N(O)C1CC(=O)N(c2ccc(F)cc2)C1=O (centres undefined),10.9%
15,COc1ccccc1N1C(=O)CC(N(O)c2ccccc2)C1=O (centres undefined),7.06%
16,S=C(N/N=C/c1ccc(Cl)cc1)N1CCOCC1,10.7%
17,Cc1ccc(/C=N/NC(=S)N2CCOCC2)cc1,-4.55%
18,N#Cc1c(N)nc(Sc2ccc(Cl)cc2)c(C#N)c1-c1ccccc1Cl,7.13%
19,O=C(O)CCCNS(=O)(=O)Cc1ccccc1,2.38%
20,COc1cc(OC)nc(Oc2ccccc2C(=O)Oc2ccc(C)cc2)n1,-5.69%
21,COc1cc(OC)nc(Oc2ccccc2C(=O)Oc2ccccc2Cl)n1,3.91%
22,O=C(NCc1ccccc1)N1CCC(CO)(Cc2cccc(F)c2)CC1,1.55%
23,CC(=O)c1sc(NC(=O)c2c(F)cccc2F)nc1-c1ccccc1,3.31%
24,CCCCCOc1ccc(NS(C)(=O)=O)cc1,-0.68%

row,SMILES,inhibition
1,CCCOc1ccc(NC2=CC(=O)CC(C)(C)C2)cc1,0.84%
2,COc1ccccc1NS(=O)(=O)c1ccc(O)c(C(=O)OCc2cccc([N+](=O)[O-])c2)c1,-3.81%
3,O=C(NCC1CCCO1)C(c1cccs1)N(Cc1cccs1)C(=O)c1ccc(-c2ccccc2)[nH]1 (centres undefined),0.19%
4,O=C(NCC1CCCO1)C(c1cccs1)N(Cc1ccccc1)C(=O)c1ccc(-c2ccccc2)[nH]1 (centres undefined),14.9%
5,COc1cc(NC(=S)NCCCO)c(OC)cc1Cl,-4.61%
6,CC(=O)c1ccc(C(=O)N2CCCC(CCC(=O)N(C)CCc3ccccn3)C2)s1 (centres undefined),-4.61%
7,Cc1c(CN2CCC(CO)(Cc3ccccc3)CC2)c2ccccc2n1C,-7.19%
8,OCC1(Cc2cccc(C(F)(F)F)c2)CCN(Cc2cc(F)cc(F)c2)CC1,14%
9,O=C(CN(C(=O)CCC(=O)Nc1nccs1)c1ccc(F)cc1)NCc1ccccc1,-3.51%
10,CCOC(=O)Cn1cc(-c2ccccc2)nn1,-3.68%
11,Cc1cc(C(F)(F)F)c2c(n1)sc1c(O)cc(=O)[nH]c12,-2.51%
12,O=c1cc(O)c2sc3nc(-c4ccccc4)cc(C(F)(F)F)c3c2[nH]1,5.22%
13,COc1cc(/C=C2\SC(=S)N(N3CCOCC3)C2=O)cc(OC)c1OC,3.16%
14,Cc1ccc(C(C)C)c(OCC(=O)NS(=O)(=O)c2ccc(Cl)cc2)c1,-3.31%
15,Cc1ccc(C(=O)N2CCN3C(=O)c4ccccc4C23c2ccc(Cl)cc2)cc1 (centres undefined),13.6%
16,O=C(c1ccccc1)N1CCN2C(=O)c3ccccc3C12c1ccc(Cl)cc1 (centres undefined),4.61%
17,COc1cccc(NC(=O)Nc2ccc(Br)cn2)c1,4.97%
18,Cc1[nH][nH]c(=O)c1N=Nc1ccc(Cl)cc1,-1.91%
19,O=c1cc(CSCc2ccc(Cl)cc2)[nH]c(=O)[nH]1,-3.47%
20,CCCNC(=O)c1onc(CSc2ccc(Cl)cc2)c1C(=O)NCCOC,-3.57%
21,Nn1c(SCc2ccc([N+](=O)[O-])cc2)nc2ccccc2c1=O,16.5%
22,CCCCn1c(N)c(C(=O)OCC2CCCO2)c2nc3ccccc3nc21 (centres undefined),15.8%
23,Nc1c(C(=O)OCC2CCCO2)c2nc3ccccc3nc2n1C1CCCCC1 (centres undefined),1.24%
24,CCc1ccccc1N(CC(=O)NC1CCCCC1)C(=O)CNC(=O)c1ccco1,2.96%

row,SMILES,inhibition
1,O=C(NCc1ccco1)C1CCCN(c2ncnc3c2nc2n3CCCCC2)C1 (centres undefined),1.1%
2,O=C(O)C1CCN(S(=O)(=O)c2cccc3nsnc23)CC1,0.03%
3,Cc1c(C(=O)NC(=S)NCC(C)C)oc2ccccc12,-6.41%
4,COc1ccc(C2c3ccc4ccccc4c3Oc3ncn(CCO)c(=N)c32)cc1OC (centres undefined),6.98%
5,COc1ccccc1C1c2ccc3ccccc3c2Oc2ncn(CCCO)c(=N)c21 (centres undefined),5.41%
6,Cc1c(Br)c([N+](=O)[O-])nn1CC(=O)c1ccccc1,-1.84%
7,COC(=O)Cn1c(C)nc([N+](=O)[O-])c1Br,0.3%
8,Cc1ccc(S(=O)(=O)NC(Cc2ccc(Cl)cc2)C(=O)O)cc1 (centres undefined),4.83%
9,COc1ccccc1-c1c(C)oc2c(CN3CCOCC3)c(O)ccc2c1=O,0.75%
10,COc1ccc(Br)cc1/C=N/NC(=O)c1cc(OC)c(OC)c(OC)c1,-3.85%
11,COc1cc(C(=O)N/N=C/c2ccsc2C)cc(OC)c1OC,17.9%
12,Cc1ccc(CCNC(=O)C2CCN(S(=O)(=O)c3ccc4nc5c(c(C(=O)O)c4c3)CCCC5)CC2)cc1,-1.27%
13,Cc1nc2ncnn2c(Nc2ccc3c(c2)OCCO3)c1C,6.9%
14,COc1ccc(NC(=O)COC(=O)CCC2CCCCC2)cc1,8.09%
15,O=C(C1=COCCO1)N1CCN(c2nc3ccc([N+](=O)[O-])cc3s2)CC1,1.78%
16,COc1ccc(Cl)c2sc(N3CCN(C(=O)C4=COCCO4)CC3)nc12,35.6%
17,COc1ccc(NC(=O)COC(=O)/C=C/c2ccccc2[N+](=O)[O-])cc1OC,0.41%
18,Cc1sc2ncn(CC(=O)N3CCN(c4ccccn4)CC3)c(=O)c2c1S(=O)(=O)N1CCCCC1,-2.75%
19,CN1CCN(CCCN2c3ccccc3Sc3ccc(S(=O)(=O)N(C)C)cc32)CC1,7.63%
20,FC(F)(F)c1ccc2c(c1)N(CCCN1CCN(CCCl)CC1)c1ccccc1S2,4.41%
21,CS(=O)(=O)c1ccc(Cl)c(NC(=O)C2CC(=O)N(Cc3ccco3)C2)c1 (centres undefined),3.6%
22,S=C(NC1CCCC1)N1CCN(c2ccccn2)CC1,-3.07%
23,CC1=NN(C(=O)c2ccccc2)C(O)(c2ccc(Br)cc2)C1 (centres undefined),-3.64%
24,CC1=NN(C(=O)c2ccc(Cl)cc2)C(O)(c2ccccc2)C1 (centres undefined),28%

row,SMILES,inhibition
1,Cc1cccc(NC(=O)CNC(=O)c2sc3ccccc3c2Cl)n1,-2.76%
2,COc1ccc([C@@H]2CC=C(C(=O)O)[C@H](c3ccc(C(C)(C)C)cc3)N2S(=O)(=O)c2ccc(C)cc2)cc1OC,4.96%
3,CCS(=O)(=O)c1ccc2c(c1)N(S(C)(=O)=O)CC(C(=O)NC1CC1)O2 (centres undefined),0.09%
4,O=C(O)Cn1c(=O)c(-c2ccccc2)nc2ccccc21,-12.6%
5,On1c(-c2ccccc2)nc2ccccc21,9.54%
6,N#Cc1ccccc1S(=O)(=O)N1CCN(CC(O)COc2ccccc2F)CC1 (centres undefined),3.84%
7,N=C1C(c2ccccc2)=C(O)CN1c1cccc2ccccc12,-2.85%
8,CCOc1ccc(/C=C2\SC(=S)N(N3C(=O)C4CC4C3=O)C2=O)cc1 (centres undefined),-8.07%
9,CCc1ccc(NC(=S)Nc2ccc3cn[nH]c3c2)cc1,32%
10,CCNC(=S)Nc1ccc2cn[nH]c2c1,-5.21%
11,CCCCn1cnc2c(oc3ccccc32)c1=O,-0.57%
12,Nc1nn(S(=O)(=O)c2ccccc2)cc1-c1cccc([N+](=O)[O-])c1,1.89%
13,CN(C)[C@@H]1C(=O)C(C(N)=O)=C(O)[C@@]2(O)C(=O)C3=C(O)c4c(O)ccc(Cl)c4[C@@](C)(O)[C@H]3C[C@@H]12,5.01%
14,CCOc1ccc(NC(=O)CCC(=O)Oc2ccc(C)cc2)cc1,-3.3%
15,O=C(COC(=O)Cc1ccsc1)Nc1ccccc1,-4.1%
16,C=CCNC(=S)NNC(=O)c1csc(CC)c1,-5.45%
17,Cc1ccc(NC(=O)C(C)N=C2NS(=O)(=O)c3ccccc32)cc1F (centres undefined),11%
18,CC(=O)N1CCN(c2ccc([N+](=O)[O-])cc2)CC1,-5.3%
19,CC(=O)N1CCN(c2ccc([N+](=O)[O-])c(-n3nc(C)cc3C)c2)CC1,1.6%
20,CCOc1ccccc1OCC(=O)OCC(=O)c1c(N)n(CC(C)C)c(=O)n(C)c1=O,0.88%
21,CC(=O)OCC(=O)C1CCC2C3CC=C4CC(O)CCC4(C)C3CCC12C (centres undefined),-10.9%
22,CN(Cc1cccc(Cl)c1Cl)C(=O)c1cccc(S(=O)(=O)N2CCN(Cc3ccccc3)CC2)c1,-12.3%
